The list is not random: actives were taken first. Their share in the collection is about 19%.
KB-V1 MDR tox – KB-V1 MDR subline cytotoxicity; Potency, µM (top dose mostly 46.1 µM), actives largely listed as cytotoxic; 400,000 compounds, 3.4% hits; KB-V1 MDR cells viability, CellTiter-Glo, 72 h; AID 1347076; further: nearly all actives have a fitted effect of over 60% in size
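In this primary screen, KB-V1 cells overexpressing P-gp are incubated with library compounds (lowest to highest concentration) for 72 h at 37 degrees C before a luminescent ATP viability read.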
DT40 TDP1 CPT – growth inhibition of DT40 Tdp1-/-;hTDP1 cells with camptothecin (screen for TDP1 inhibitors) | 420,000 compounds, 12% hits | chicken DT40 Tdp1-/-;hTDP1 cells + 20 nM CPT, ATP luminescence, 48 h | AID 686979 | Potency, µM (series often up to 46.2 µM), for the others: at the top dose activity change, negative = growth inhibition, hits mostly inhibitors; further: nearly all actives have a fitted effect of over 55% in size
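Cell growth measured by CellTiter-Glo luminescence after a minimum 48 h, 37 C compound exposure with 20 nM CPT in Tdp1-knockout DT40 cells stably expressing hTDP1, seeded 400/well; qHTS titration format.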
KB-3-1 tox – KB-3-1 parental cell cytotoxicity; KB-3-1 viability, CellTiter-Glo ATP luminescence, 72 h; Potency, µM (highest dose often 46.1 µM), actives largely listed as cytotoxic; 400,000 compounds, 1.4% hits; further: nearly all actives have a fitted effect of over 60% in size
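Parental KB-3-1 viability, qHTS format: 72 h compound exposure, 37 °C; CellTiter-Glo; media-only wells and DMSO plates as controls; concentration-effect fits on corrected data.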
HT1080-NT tox – kills 2HG-producing HT-1080-NT fibrosarcoma cells; HT-1080-NT fibrosarcoma viability, CellTiter-Glo ATP luminescence, 48 h; Potency, µM (highest dose often 46.1 µM), without a hit: at the top dose activity, negative = less viability, usual class: cytotoxic; 360,000 compounds, 1.6% hits; AID 686970;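 further: NT is the 2HG producing partner of a matched IDH1 knockdown line; 0% = DMSO-treated cells and -100% = media-only wells without cells; nearly all actives have a fitted effect of over 55% in size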
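Compounds were tested in concentration-response format on HT-1080-NT cells for 48 hours at 37 degrees C. Cell viability came from CellTiter-Glo luminescence; curves were classified by r2, response magnitude and activity.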
HT1080 IDH1KD tx – HT-1080 IDH1 knockdown cell toxicity (counter line) | HT-1080 IDH1 knockdown viability, ATP luminescence, 48 h | Potency, µM (series often up to 46.1 µM), without a hit: at the top dose activity, negative = toxicity, usual class: cytotoxic | 360,000 compounds, 2% hits | AID 686971;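 further: 0% = DMSO wells and -100% = cell-free medium wells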
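Using the IDH1-knockdown HT-1080 line run in the same batch and compound series as the NT line, viability after 48 h at 37 °C was determined by CellTiter-Glo luminescence and expressed as % activity.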
TDP1 cell noCPT – qHTS for Inhibitors of human tyrosyl-DNA phosphodiesterase 1 (TDP1): qHTS in cells in absence of CPT; DT40 Tdp1-/- hTDP1 cells, no CPT, ATP luminescence, 48 h; Potency, µM (doses to about 46.2 µM), for the others: top-dose activity change, negative = growth inhibition, hits mostly inhibitors; 420,000 compounds, 15% hits; AID 686978, 2013; further: nearly all actives have a fitted effect of over 55% in size
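Cells were dispensed at 400 per well, compounds added by pin tool, plates incubated ≥48 hr at 37 °C, then CellTiter-Glo added for 30 min at room temperature before luminescence reading. Line: DT40 Tdp1-/- complemented with hTDP1; camptothecin omitted.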
* marks the source's active call; other numbers are inactive results; i = inactive; ? = inconclusive; / = not tested or not shown; [ ] = remark or other dose. The call rests on the fitted dose curve; in most records, active means well fitted curve in the direction sought with a large enough effect; inconclusive means small, poorly fitted or top-dose-only effect, or another doubt; inactive means no such curve, though single readings can be large; an effect the other way counts as inactive or inconclusive. Unless noted, on the % scale 0 is the no-effect control and ±100 the full control effect; potency means the concentration at half of the fitted maximal effect.

SMILES | KB-V1 MDR tox | DT40 TDP1 CPT | KB-3-1 tox | HT1080-NT tox | HT1080 IDH1KD tx | TDP1 cell noCPT
Cc1ccc(S(=O)(=O)N2CCC(=O)N(C(COC(=O)Nc3ccccc3)Cc3ccccc3)CC2)cc1 (stereo not given) | i | 20.6µM* | i | 5.1% | -2.6% | ?
Cn1nc(C(C)(C)C)cc1C(=O)N1CCCCC1c1cc(C(=O)N2CCOCC2)no1 (stereo not given) | ? | ? | i | 2.1% | 15.6% | ?
CC(C(=O)c1ccc(-c2ccccc2)cc1)[n+]1cccc(NC(=O)c2ccccc2)c1 (stereo not given) | ? | 18.4µM* | i | ? | ? | 14.6µM*
Cc1cccc(-n2ncc3c(Nc4c(C)n(C)n(-c5ccccc5)c4=O)ncnc32)c1 | 20.6µM* | ? | i | -0.4% | -10.3% | ?
CC(C)n1ncc2c(C(=O)N3CCN(Cc4ccc(Cl)s4)CC3)cc(C3CC3)nc21 | 8.2µM* | ? | ? | 2.6% | -11.9% | ?
COc1cc(-c2cc(=O)c3c(O)cc(O)cc3o2)ccc1O | i | 20.6µM* | i | 0.0% | -17.3% | ?
COc1cc(NC(=O)CN(C)Cc2cccc(F)c2)c(C)cc1[N+](=O)[O-] | ? | ? | ? | 19.9% | 18.8% | 20.6µM*
COc1ccc(CCN2C(=O)c3[nH]nc(-c4ccccc4O)c3C2c2ccc(O)c(OC)c2)cc1 (stereo not given) | i | ? | i | / | / | ?
Cn1cnc([N+](=O)[O-])c1S(=O)(=O)c1ccc(Cl)cc1 | i | 1.16µM* | i | 9.2µM* | 6.51µM* | 2.91µM*
Cc1ccc2c(c1)N(C)/C(=C/c1cccc[n+]1CCO)S2 | i | 1.64µM* | 1.84µM* | ? | ? | 1.16µM*
COc1ccc(S(=O)(=O)N2CCN(Cc3c[nH]c4ccccc34)CC2)cc1 | i | ? | i | -2.2% | -2.2% | ?
CCOc1ccc(NC(=O)CN(C)C(=O)c2csc3c2CCCC3)cc1OCC | 14.6µM* | ? | i | -2.1% | -0.7% | ?
Cc1cccc(C)c1OCC(=O)Nc1ccc(NC(=O)c2ccco2)cc1 | i | 25.9µM* | i | -7.5% | 2.0% | 20.6µM*
O=C(Nc1ccc(S(=O)(=O)NCC2CCCO2)cc1)c1ccc(Cl)cc1[N+](=O)[O-] (stereo not given) | i | 8.2µM* | i | -7.8% | -13.8% | ?
CCOc1ccc(Sc2cc(C(=O)NC(C)CC)c3ccccc3n2)cc1 (stereo not given) | i | -15.2% | i | / | / | -15.3%
O=C1CN(c2nc(-c3ccccc3)c3cc(Cl)ccc3n2)c2ccccc2N1 | i | 16.4µM* | i | 5.3% | 4.1% | 20.6µM*
N#Cc1ccccc1/C=N/Nc1nc(-c2ccccc2)c2cc(Br)ccc2n1 | i | ? | i | 7.0% | 1.3% | ?
COc1ccc(C2NC(=O)CCC2[N+](=O)[O-])cc1 (stereo not given) | ? | 18.6% | i | -1.3% | -2.6% | 0.9%
COc1ccc(-c2noc(-c3ccc(N4CCOCC4)c([N+](=O)[O-])c3)n2)cc1 | ? | -15.1% | i | / | / | -0.7%
Cc1nc(-c2ccc(S(=O)(=O)N3CCCCCC3)cc2)cs1 | i | ? | i | -17.1% | -19.4% | ?
CCN(CC)CCSc1nnc2c3cc(F)ccc3n(Cc3ccccc3)c2n1 | i | ? | i | -9.3% | ? | ?
CCN(c1ccc(OC)cc1)S(=O)(=O)c1nnc(NC(=O)c2ccc(C)cc2)s1 | i | ? | i | 2.3% | 0.5% | ?
CCOC(=O)c1c(Cc2cccc(Cl)c2)c[nH]c1C | i | 3.0% | i | -1.1% | -1.5% | -12.6%
COc1ccc(-c2nnc(SCc3c(C)noc3C)n2N)cc1OC | 7.31µM* | -13.6% | i | 1.4% | -3.5% | -6.8%
CCOC(=O)c1c(-c2ccc(Cl)cc2)csc1NC(=O)CNCc1ccco1 | i | ? | i | -4.7% | -12.0% | ?
SMILES | KB-V1 MDR tox | DT40 TDP1 CPT | KB-3-1 tox | HT1080-NT tox | HT1080 IDH1KD tx | TDP1 cell noCPT
CN1CC(=O)N2[C@H]3c4ccccc4OC[C@@H]3[C@H](c3ccccc3)[C@]2(C)C1=O | i | -16.0% | i | 3.3% | 2.1% | -11.6%
COc1cccc(CCNc2ncnc3c2nnn3C)c1 | / | ? | / | / | / | 8.2µM*
CCOc1ccc2nc(N3CCCC(C(=O)Nc4cccc(Cl)c4C)C3)sc2c1 (stereo not given) | i | ? | i | / | / | ?
COC(=O)c1cc2oc(C)cc2n1Cc1cccc(Cl)c1 | i | ? | i | / | / | ?
O=S(=O)(Nc1ccc(N=Nc2ccccc2)cc1)c1ccccc1 | 3.26µM* | ? | i | 15.2% | -15.3% | ?
Cc1noc(C)c1CSCC(=O)Nc1nc2c(F)cc(F)cc2s1 | i | ? | i | -0.8% | -2.0% | 23.1µM*
COc1ccc(CCNc2nc(-c3sc(N)nc3C)cs2)cc1OC | i | ? | i | -1.6% | -2.1% | 16.4µM*
CC(C)CN1C(=O)C(=Nc2cccnc2)c2ccccc21 | ? | 3.66µM* | ? | ? | -0.5% | 4.61µM*
CCCC(C(=O)NC1CCCC1)N(CC1CCCO1)C(=O)CNS(=O)(=O)c1ccc(F)cc1 (stereo not given) | i | 1.6% | i | 4.2% | 3.2% | -21.3%
CCOC(=O)CSc1nc2sc3c(c2c(=O)n1Cc1ccccc1)CC(C)CC3 (stereo not given) | / | ? | / | / | / | 11.6µM*
CCc1cc(-c2n[nH]c(=S)n2Cc2ccccc2)cs1 | 20.6µM* | 9.4% | i | 7.7% | 10.2% | ?
COc1ccc(C2CC(=O)c3c(O)cc(O)cc3O2)cc1O (stereo not given) | i | -6.3% | i | 0.0% | 14.8% | ?
CN(C)S(=O)(=O)c1cccc(NC(=O)c2ccc(COc3ccccc3)cc2)c1 | ? | 18.4µM* | ? | ? | -0.9% | 6.51µM*

Screens from PubChem.
